# According to PubChem BioAssay (NCATS):
# Records with an inconclusive call do not appear. Values without a mark were called inactive. Calls of active or inactive are those of the source. The call rests on the fitted dose curve; in most records, active means well fitted inhibition curve with a large enough effect; inconclusive means small, poorly fitted or top-dose-only effect; inactive means flat fitted curve, though single readings scatter.
# How the values were obtained:
# CRL-7250 = normal cell line; assay: Cytotoxic Profiling of Annotated Libraries Using Quantitative High-Throughput Screening (AID 1296008); conditions: Five cell lines viability, CellTiter-Glo ATP luminescence, 48-72 h; max response: hits give low values; further: nearly all actives have a fitted effect of over 60% in size
# Summary of the method: (§1)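 Cells exposed to compounds for 48 or 72 hr at 37 degrees Celsius. Viability read as ATP-coupled luminescence with CellTiter-Glo after 10 min at room temperature.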
# HEK293 = assay: as above; conditions: Five cell lines viability, CellTiter-Glo ATP luminescence, 48-72 h; max response: hits give low values
# Summary of the method: as §1
# On the % scale 0 is the no-effect control and ±100 the full control effect; potency means the concentration at half of the fitted maximal effect.
structure (smiles),measurement,setting,value
Cc1nc2sc(C(=O)NCc3ccncc3)c(N)c2c(C)c1Cl,max response,CRL-7250,0.486%
same,max response,HEK293,-2.15%
CC1(C)CC[C@]2(C(=O)OC3OC(CO)C(O)C(O)C3O)CC[C@]3(C)C(=CCC4[C@@]5(C)CC[C@H](OC6OC(C(=O)O)C(O)C(OC7OC(CO)C(O)C(O)C7O)C6O)C(C)(C)C5CC[C@]43C)C2C1 (some centres undefined),max response,CRL-7250,1.42%
same,max response,HEK293,1.3%
O=C1CSc2ccccc2N1Cc1cccc(C(F)(F)F)c1,max response,CRL-7250,-9.14%
same,max response,HEK293,-20.3%
CC1CC2OC3(OC2C(C)(C)O)C1C1(C)CCC24CC25CCC(O[C@@H]2OC[C@@H](O)[C@H](O)[C@H]2O)C(C)(C)C5CC=C4C1(C)C3O (some centres undefined),max response,CRL-7250,-7.03%
same,outcome,HEK293,inactive
O=S(=O)(c1ccc(S(=O)(=O)n2cnc3ccccc32)cc1)N1CCCCCC1,max response,CRL-7250,-2.18%
same,max response,HEK293,-10.3%
C=C(C(=O)O)C1CC2=C(C)CCCC2(C)C[C@@H]1O (some centres undefined),outcome,CRL-7250,inactive
same,max response,HEK293,-3%
C[C@@H]1O[C@@H](O[C@@H]2[C@@H](O[C@@H]3O[C@@H](C)[C@H](O[C@@H]4OC[C@H](O)[C@H](O[C@@H]5OC[C@@H](O)[C@H](O)[C@H]5O)[C@H]4O)[C@@H](O[C@@H]4OC[C@](O)(CO)[C@H]4O)[C@H]3O)[C@H](OC(=O)[C@]34CCC(C)(C)C[C@H]3C3=CCC5[C@@]6(C)C[C@H](O)[C@H](O[C@@H]7O[C@H](CO[C@@H]8OC[C@H](O)[C@H](O)[C@H]8O)[C@@H](O)[C@H](O)[C@H]7O)C(C)(C)C6CC[C@@]5(C)[C@]3(C)C[C@H]4O)OC[C@H]2O)[C@H](O)[C@H](O)[C@H]1O (some centres undefined),outcome,CRL-7250,inactive
same,max response,HEK293,0.0429%
O=C(Nc1c(-c2cccs2)nc2ccccn12)c1ccc(Cl)cc1,outcome,CRL-7250,inactive
same,max response,HEK293,-117%
C[C@]12C[C@@H](O)[C@@H]3C[C@@]1(O[C@@H]1O[C@H](CO)[C@@H](O)[C@H](O)[C@H]1O)[C@]3(COC(=O)c1ccccc1)C(=O)O2,max response,CRL-7250,-9.75%
same,outcome,HEK293,inactive
O=C1CCC(=O)N(O)CCCCCNC(=O)CCC(=O)N(O)CCOCCNC(=O)CCC(=O)N(O)CCCCCN1,max response,CRL-7250,-5.63%
same,max response,HEK293,1.01%
CC1(C)CC[C@]2(C(=O)O[C@@H]3O[C@H](CO)[C@@H](O)[C@H](O)[C@H]3O)CC[C@]3(C)C(=CCC4[C@@]5(C)C[C@@H](O)[C@H](O)[C@](C)(C=O)C5CC[C@]43C)[C@@H]2[C@@H]1O (some centres undefined),outcome,CRL-7250,inactive
same,max response,HEK293,-5.81%
Cc1cc(OCc2nnc(SC3CCCC3)n2-c2cccnc2)ccc1-c1ccc(S(C)(=O)=O)cc1,Potency,CRL-7250,0.411 µM (active)
same,Potency,HEK293,0.291 µM (active)
CC(CCC1(O)OC2CC3C4CCC5CC(O[C@@H]6O[C@H](CO)[C@@H](O)[C@H](O)[C@H]6O[C@@H]6O[C@@H](C)[C@H](O)[C@@H](O)[C@H]6O)C(O)CC5(C)C4CCC3(C)C2C1C)CO[C@@H]1O[C@H](CO)[C@@H](O)[C@H](O)[C@H]1O (some centres undefined),max response,CRL-7250,-4.35%
same,max response,HEK293,0.184%
CC(=O)O[C@H]1CC(C)(C)CC2[C@@]13[C@H](O)C[C@]1(C)[C@@]2(CCC2[C@@]4(C)CC[C@H](O[C@@H]5OC[C@H](O[C@@H]6O[C@H](CO)[C@@H](O)[C@H](O)[C@H]6O[C@@H]6OC[C@@H](O)[C@H](O)[C@H]6O)[C@H](O)[C@H]5O[C@@H]5O[C@H](CO)[C@@H](O)[C@H](O)[C@H]5O)C(C)(C)C4CC[C@]21C)O[C@@H]3O (some centres undefined),Potency,CRL-7250,2.46 µM (active)
same,Potency,HEK293,1.95 µM (active)
CC1(C)CC[C@]2(C(=O)O[C@@H]3O[C@H](CO)[C@@H](O)[C@H](O)[C@H]3O)CC[C@]3(C)C(=CCC4[C@@]5(C)C[C@@H](O)[C@H](O)[C@](C)(C(=O)O)C5CC[C@]43C)C2C1O (some centres undefined),max response,CRL-7250,2.5%
same,max response,HEK293,-1.42%
Cc1cc(O)cc(O[C@@H]2O[C@H](CO)[C@@H](O)[C@H](O)[C@H]2O)c1,outcome,CRL-7250,inactive
same,max response,HEK293,0.562%
O=C1NC(Cc2c[nH]c3ccccc23)C(=O)NC1Cc1cnc[nH]1 (centres undefined),outcome,CRL-7250,inactive
same,max response,HEK293,-5.57%
O=S(=O)(Nc1ccccn1)c1ccc(N=Cc2c(O)[nH]c3ccc4ncsc4c23)cc1,outcome,CRL-7250,inactive
same,max response,HEK293,-3.48%
OC[C@H]1O[C@@H](OC[C@H]2O[C@@H](OC/C=C/c3ccccc3)[C@H](O)[C@@H](O)[C@@H]2O)[C@@H](O)[C@@H]1O,max response,CRL-7250,0.699%
same,max response,HEK293,4.4%
C[C@H]1CC[C@@H]2N(C1)C[C@@H]1[C@H]([C@@H](O)[C@H](O)[C@]3(O)[C@H]1C[C@@]14OC5(O)[C@@H](C[C@@H](O)[C@@H]31)[C@]4(C)CC[C@@H]5O)[C@]2(C)O,outcome,CRL-7250,inactive
same,max response,HEK293,-8.96%
OC/C=C/c1ccc(O[C@@H]2O[C@H](CO)[C@@H](O)[C@H](O)[C@H]2O)cc1,max response,CRL-7250,-14.7%
same,max response,HEK293,-1.19%
Nc1ncnc2c1nc(N)n2[C@@H]1O[C@H](CO)[C@@H](O)[C@H]1O,Potency,CRL-7250,2.59 µM (active)
same,Potency,HEK293,1.64 µM (active)
Nc1ccc(/C=C/C(=O)NCc2cc3cc(-c4ccc(C(=O)N5CCC(F)(F)CC5)cc4)cc(-c4ccc(F)cc4)c3o2)cn1,Potency,CRL-7250,3.66 µM (active)
same,Potency,HEK293,0.58 µM (active)
C=C1CC[C@@H]2[C@](C)(CO[C@@H]3O[C@H](CO)[C@@H](O)[C@H](O)[C@H]3O)[C@H](O)CC[C@@]2(C)[C@@H]1C/C=C1/C(=O)OC[C@H]1O,max response,CRL-7250,4.42%
same,max response,HEK293,-4.02%
C[C@@H]1CCC2C(C)(C)[C@H](O)CC[C@]2(C)[C@@]12Cc1c(O)cc3c(c1O2)CN([C@@H](CCC(=O)O)C(=O)O)C3=O (some centres undefined),outcome,CRL-7250,inactive
same,outcome,HEK293,inactive
COC(=O)C1=C2Nc3ccccc3C23CCN2CCCC(C(C)O)(C1)C23 (centres undefined),outcome,CRL-7250,inactive
same,max response,HEK293,-3.43%
O=C(O)/C=C/c1ccc(O)c(O[C@@H]2O[C@H](CO)[C@@H](O)[C@H](O)[C@H]2O)c1,outcome,CRL-7250,inactive
same,max response,HEK293,-13.2%
CC1OC(OC2C(CO)OC(OCC3OC(OC(=O)C45CCC(C)(C)CC4C4=CCC6C7(C)CCC(OC8OC(CO)C(O)C(OC9OC(CO)C(O)C(O)C9O)C8O)C(C)(C)C7CCC6(C)C4(C)CC5)C(O)C(O)C3O)C(O)C2O)C(O)C(O)C1OC1OC(CO)C(O)C(O)C1O (centres undefined),max response,CRL-7250,-0.747%
same,max response,HEK293,-0.594%
COc1cc(OC)cc(C(=O)Nc2ccc(Cl)c(-c3nc4ccc(N(C)C)cc4[nH]3)c2)c1,outcome,CRL-7250,inactive
same,Potency,HEK293,10.3 µM (active)
O=C(Nc1ccc(S(=O)(=O)Nc2nccs2)cc1)C(c1ccccc1)c1ccccc1,max response,CRL-7250,-0.59%
same,max response,HEK293,-0.0195%
Cc1cc(C(=O)Nc2cccc(C(=O)Nc3cccc(C(F)(F)F)c3)c2)on1,max response,CRL-7250,4.99%
same,max response,HEK293,2.99%
C[C@@H]1O[C@@H](O[C@H]2[C@H](O[C@H]3[C@H](O[C@H]4CC[C@@]5(C)C(CC[C@]6(C)C5CC=C5[C@@H]7CC(C)(C)C[C@@H](O)[C@]7(C)CC[C@]56C)[C@@]4(C)CO)O[C@H](C(=O)O)[C@@H](O)[C@@H]3O)OC[C@H](O)[C@@H]2O)[C@H](O)[C@H](O)[C@H]1O (some centres undefined),max response,CRL-7250,-3.42%
same,max response,HEK293,-4.78%
C/C=C1\[C@H](O[C@@H]2O[C@H](CO)[C@@H](O)[C@H](O)[C@H]2O)OC=C2C(=O)OCCc3ccc(O)c(c3)Oc3ccc(cc3)CCOC(=O)C[C@H]21,max response,CRL-7250,-21.9%
same,max response,HEK293,-25.1%
CS(=O)(=O)N1CCC(NC(=O)c2[nH]ncc2NC(=O)c2c(Cl)cccc2Cl)CC1,Potency,CRL-7250,3.26 µM (active)
same,Potency,HEK293,1.16 µM (active)
C=C1CCC2C(C)(COC(C)=O)CCCC2(C)C1CCC(C)CC(=O)O (centres undefined),max response,CRL-7250,-3%
same,outcome,HEK293,inactive
COc1cc2c(cc1O)CC[C@H]1[C@@H]2CC[C@]2(C)[C@H](O)CC[C@@H]12,Potency,CRL-7250,14.6 µM (active)
same,Potency,HEK293,1.03 µM (active)
CC(=O)CCC1=C(C)C(O[C@@H]2O[C@H](CO)[C@@H](O)[C@H](O)[C@H]2O)C(O)CC1(C)C (some centres undefined),max response,CRL-7250,-13.4%
same,max response,HEK293,0.019%
CC(C)=CCC(O)/C(C)=C/CO[C@@H]1O[C@H](CO)[C@@H](O)[C@H](O)[C@H]1O (some centres undefined),outcome,CRL-7250,inactive
same,max response,HEK293,-0.719%
CC(=O)O[C@H]1CC[C@H](C)[C@@]2(C)[C@H](OC(C)=O)c3c(C)coc3C(=O)[C@H]12,max response,CRL-7250,-18.1%
same,max response,HEK293,-27.7%
CCNC(=O)Nc1ccc(-c2nc3c(c(N4CCOC[C@@H]4C)n2)CCN(c2ncccn2)C3)cc1,Potency,CRL-7250,0.259 µM (active)
same,Potency,HEK293,0.184 µM (active)
CC(C)C[C@H](CC(=O)NO)C(=O)N[C@H](C(=O)N[C@@H](C)C(=O)NCCN)C(C)(C)C,outcome,CRL-7250,inactive
same,max response,HEK293,-1.44%
CC12CCC3c4ccc(O)cc4CCC3C1CC(OC1OC(C(=O)O)C(O)C(O)C1O)C2O (centres undefined),max response,CRL-7250,-23.2%
same,max response,HEK293,4.04%
N[C@@]1(C(=O)O)CC[C@H]2[C@H](C(=O)O)[C@H]21,outcome,CRL-7250,inactive
same,max response,HEK293,4.28%
C=C(C)[C@@H]1CC[C@]2(C)CC[C@]3(C)[C@H](CC[C@@H]4[C@@]5(C)CC[C@@H](O)C(C)(C)[C@@H]5CC[C@]43C)[C@@H]12,max response,CRL-7250,-1.57%
same,max response,HEK293,-21%
CC1(C)CCCC2(C)C1CC=C1C(=O)OC(O)C12O (centres undefined),max response,CRL-7250,-7.54%
same,max response,HEK293,-21.2%
Cc1ccc(S(=O)(=O)c2ccc([N+](=O)[O-])o2)cc1,Potency,CRL-7250,5.8 µM (active)
same,Potency,HEK293,1.03 µM (active)
N#C[C@@H]1C[C@H](F)CN1C(=O)CNC1[C@H]2CN(C(=O)c3ccc(F)cc3)C[C@@H]12 (some centres undefined),max response,CRL-7250,-1.2%
same,max response,HEK293,2.87%
